Experiments:
[1] = molecular target: T1, Aurora kinase A (Homo sapiens) (UniProt O14965); settings: at 1 µM;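 also: values are mean percent inhibition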
T1 sequence (whole entry): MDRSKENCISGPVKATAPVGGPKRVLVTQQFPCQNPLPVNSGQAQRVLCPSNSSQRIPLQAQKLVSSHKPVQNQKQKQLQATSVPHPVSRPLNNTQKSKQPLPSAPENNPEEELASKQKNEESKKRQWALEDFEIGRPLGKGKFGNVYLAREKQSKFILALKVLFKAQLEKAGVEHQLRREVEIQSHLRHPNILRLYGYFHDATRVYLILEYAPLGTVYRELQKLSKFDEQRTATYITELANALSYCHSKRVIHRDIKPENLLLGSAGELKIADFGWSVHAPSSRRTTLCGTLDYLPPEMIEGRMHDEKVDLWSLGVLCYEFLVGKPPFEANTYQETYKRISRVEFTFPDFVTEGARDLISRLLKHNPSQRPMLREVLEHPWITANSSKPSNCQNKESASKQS

[2] = molecular target: Aurora kinase B (Homo sapiens) (UniProt Q96GD4); settings: at 0.1 µM
Sequence of Aurora kinase B (Homo sapiens) (Q96GD4 whole entry): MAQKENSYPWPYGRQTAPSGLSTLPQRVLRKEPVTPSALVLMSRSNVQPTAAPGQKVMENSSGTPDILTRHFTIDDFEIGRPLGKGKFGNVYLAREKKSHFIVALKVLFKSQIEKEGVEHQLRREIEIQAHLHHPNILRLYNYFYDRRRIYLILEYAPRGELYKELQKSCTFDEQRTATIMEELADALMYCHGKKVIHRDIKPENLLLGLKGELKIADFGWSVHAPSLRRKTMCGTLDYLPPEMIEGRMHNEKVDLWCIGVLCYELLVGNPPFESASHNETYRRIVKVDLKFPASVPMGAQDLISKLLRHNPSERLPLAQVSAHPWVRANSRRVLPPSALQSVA

[3] = molecular target: Aurora kinase B (Homo sapiens) (UniProt Q96GD4); settings: at 1 µM
[4] = molecular target: T2, Aurora kinase C (Homo sapiens) (UniProt Q9UQB9); settings: at 0.1 µM
T2 sequence (whole entry): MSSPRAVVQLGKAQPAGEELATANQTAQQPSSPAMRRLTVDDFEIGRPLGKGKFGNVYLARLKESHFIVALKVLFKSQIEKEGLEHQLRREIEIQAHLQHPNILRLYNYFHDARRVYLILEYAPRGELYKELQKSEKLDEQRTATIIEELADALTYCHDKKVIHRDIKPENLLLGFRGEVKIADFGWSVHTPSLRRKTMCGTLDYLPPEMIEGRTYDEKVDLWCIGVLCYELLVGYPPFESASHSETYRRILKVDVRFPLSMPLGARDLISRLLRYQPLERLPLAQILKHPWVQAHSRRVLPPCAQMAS

[5] = molecular target: T2, Aurora kinase C (Homo sapiens); settings: at 1 µM
[6] = molecular target: Serine/threonine-protein kinase 10 (Homo sapiens) (UniProt O94804); settings: at 0.1 µM
Sequence of Serine/threonine-protein kinase 10 (Homo sapiens) (O94804 whole entry, looked up): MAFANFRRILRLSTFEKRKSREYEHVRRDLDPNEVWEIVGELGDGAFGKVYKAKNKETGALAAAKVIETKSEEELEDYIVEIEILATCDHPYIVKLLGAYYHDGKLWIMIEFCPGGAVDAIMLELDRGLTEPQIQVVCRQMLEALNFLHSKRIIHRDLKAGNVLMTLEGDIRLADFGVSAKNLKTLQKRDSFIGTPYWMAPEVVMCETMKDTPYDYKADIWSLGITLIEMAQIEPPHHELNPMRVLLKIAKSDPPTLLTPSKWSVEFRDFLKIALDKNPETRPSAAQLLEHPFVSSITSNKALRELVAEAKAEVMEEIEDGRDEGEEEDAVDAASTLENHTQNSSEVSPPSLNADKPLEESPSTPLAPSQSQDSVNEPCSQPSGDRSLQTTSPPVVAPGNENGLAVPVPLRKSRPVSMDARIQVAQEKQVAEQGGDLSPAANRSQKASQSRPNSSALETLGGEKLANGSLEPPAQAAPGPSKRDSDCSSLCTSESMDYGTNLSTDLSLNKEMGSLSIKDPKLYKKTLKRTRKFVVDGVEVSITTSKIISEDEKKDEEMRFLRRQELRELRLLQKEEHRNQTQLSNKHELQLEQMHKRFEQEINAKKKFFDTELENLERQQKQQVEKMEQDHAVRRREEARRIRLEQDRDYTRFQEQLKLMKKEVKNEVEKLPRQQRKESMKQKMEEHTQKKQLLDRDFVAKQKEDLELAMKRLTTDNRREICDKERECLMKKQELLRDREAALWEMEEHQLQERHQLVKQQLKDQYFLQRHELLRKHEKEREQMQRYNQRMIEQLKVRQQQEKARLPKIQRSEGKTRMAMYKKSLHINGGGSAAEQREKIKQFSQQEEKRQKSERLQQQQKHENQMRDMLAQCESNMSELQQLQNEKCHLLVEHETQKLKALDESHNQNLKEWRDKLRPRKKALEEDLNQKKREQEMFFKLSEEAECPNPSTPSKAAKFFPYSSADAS

[7] = molecular target: Serine/threonine-protein kinase 10 (Homo sapiens) (UniProt O94804); settings: at 1 µM
[8] = molecular target: T3, Mitogen-activated protein kinase kinase kinase kinase 2 (Homo sapiens) (UniProt Q12851); settings: at 0.1 µM
T3 sequence (whole entry): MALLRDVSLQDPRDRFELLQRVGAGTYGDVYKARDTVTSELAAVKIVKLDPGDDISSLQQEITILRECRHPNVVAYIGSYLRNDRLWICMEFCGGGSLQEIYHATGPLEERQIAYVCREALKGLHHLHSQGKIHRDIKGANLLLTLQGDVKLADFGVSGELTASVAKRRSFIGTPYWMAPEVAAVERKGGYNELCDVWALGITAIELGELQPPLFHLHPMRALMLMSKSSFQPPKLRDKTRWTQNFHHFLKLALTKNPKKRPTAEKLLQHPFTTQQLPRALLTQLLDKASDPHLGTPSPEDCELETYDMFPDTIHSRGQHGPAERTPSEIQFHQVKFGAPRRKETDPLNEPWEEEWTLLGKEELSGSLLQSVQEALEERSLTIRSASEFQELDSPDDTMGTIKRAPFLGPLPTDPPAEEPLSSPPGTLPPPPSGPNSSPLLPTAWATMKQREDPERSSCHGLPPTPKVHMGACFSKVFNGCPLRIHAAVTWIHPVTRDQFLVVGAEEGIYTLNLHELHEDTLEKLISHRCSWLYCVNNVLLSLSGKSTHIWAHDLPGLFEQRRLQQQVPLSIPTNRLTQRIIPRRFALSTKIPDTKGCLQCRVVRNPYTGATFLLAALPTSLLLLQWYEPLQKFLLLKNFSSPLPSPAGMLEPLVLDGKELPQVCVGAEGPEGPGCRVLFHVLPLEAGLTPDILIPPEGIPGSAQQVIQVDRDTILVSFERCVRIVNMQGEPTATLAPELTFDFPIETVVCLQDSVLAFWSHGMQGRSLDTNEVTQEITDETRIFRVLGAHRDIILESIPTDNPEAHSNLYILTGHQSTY

[9] = molecular target: T3, Mitogen-activated protein kinase kinase kinase kinase 2 (Homo sapiens); settings: at 1 µM
[10] = molecular target: Mitogen-activated protein kinase kinase kinase kinase 4 (Homo sapiens) (UniProt O95819); settings: at 0.1 µM
Sequence of Mitogen-activated protein kinase kinase kinase kinase 4 (Homo sapiens) (O95819 2-1239 limits assumed): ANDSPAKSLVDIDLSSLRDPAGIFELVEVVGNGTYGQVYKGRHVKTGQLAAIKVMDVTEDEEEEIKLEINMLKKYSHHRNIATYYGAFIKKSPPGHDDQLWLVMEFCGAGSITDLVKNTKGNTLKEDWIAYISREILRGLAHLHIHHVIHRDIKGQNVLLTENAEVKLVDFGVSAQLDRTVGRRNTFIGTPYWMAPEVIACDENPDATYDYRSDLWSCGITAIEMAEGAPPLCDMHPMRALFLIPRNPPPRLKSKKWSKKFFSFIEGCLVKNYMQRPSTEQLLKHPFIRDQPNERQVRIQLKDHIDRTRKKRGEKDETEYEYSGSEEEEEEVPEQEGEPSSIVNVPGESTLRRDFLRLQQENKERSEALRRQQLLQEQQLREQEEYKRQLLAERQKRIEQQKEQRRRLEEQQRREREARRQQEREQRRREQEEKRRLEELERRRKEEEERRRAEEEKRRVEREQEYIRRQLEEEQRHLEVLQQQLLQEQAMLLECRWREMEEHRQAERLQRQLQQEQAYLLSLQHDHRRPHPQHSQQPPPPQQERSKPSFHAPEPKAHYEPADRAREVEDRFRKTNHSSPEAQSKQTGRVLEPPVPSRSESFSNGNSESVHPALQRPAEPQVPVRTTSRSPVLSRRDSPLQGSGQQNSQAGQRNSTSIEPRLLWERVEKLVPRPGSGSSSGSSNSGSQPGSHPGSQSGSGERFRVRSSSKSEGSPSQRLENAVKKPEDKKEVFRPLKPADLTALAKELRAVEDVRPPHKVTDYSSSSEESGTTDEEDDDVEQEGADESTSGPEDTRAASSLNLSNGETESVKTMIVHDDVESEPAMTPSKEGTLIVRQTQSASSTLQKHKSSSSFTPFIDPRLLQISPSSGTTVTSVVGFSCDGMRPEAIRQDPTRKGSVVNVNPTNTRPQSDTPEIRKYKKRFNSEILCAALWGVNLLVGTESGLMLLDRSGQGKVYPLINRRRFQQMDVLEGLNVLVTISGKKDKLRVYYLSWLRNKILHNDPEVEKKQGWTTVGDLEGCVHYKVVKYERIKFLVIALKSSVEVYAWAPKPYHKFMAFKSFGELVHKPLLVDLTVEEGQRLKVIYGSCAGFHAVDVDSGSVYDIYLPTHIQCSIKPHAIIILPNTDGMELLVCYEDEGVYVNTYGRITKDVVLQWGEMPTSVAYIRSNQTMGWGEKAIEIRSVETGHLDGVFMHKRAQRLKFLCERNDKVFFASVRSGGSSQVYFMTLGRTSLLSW

[11] = molecular target: Mitogen-activated protein kinase kinase kinase kinase 4 (Homo sapiens) (UniProt O95819); settings: at 1 µM
[12] = molecular target: Dual specificity mitogen-activated protein kinase kinase 1 (Homo sapiens) (UniProt Q02750); settings: at 0.1 µM
Sequence of Dual specificity mitogen-activated protein kinase kinase 1 (Homo sapiens) (Q02750 whole entry): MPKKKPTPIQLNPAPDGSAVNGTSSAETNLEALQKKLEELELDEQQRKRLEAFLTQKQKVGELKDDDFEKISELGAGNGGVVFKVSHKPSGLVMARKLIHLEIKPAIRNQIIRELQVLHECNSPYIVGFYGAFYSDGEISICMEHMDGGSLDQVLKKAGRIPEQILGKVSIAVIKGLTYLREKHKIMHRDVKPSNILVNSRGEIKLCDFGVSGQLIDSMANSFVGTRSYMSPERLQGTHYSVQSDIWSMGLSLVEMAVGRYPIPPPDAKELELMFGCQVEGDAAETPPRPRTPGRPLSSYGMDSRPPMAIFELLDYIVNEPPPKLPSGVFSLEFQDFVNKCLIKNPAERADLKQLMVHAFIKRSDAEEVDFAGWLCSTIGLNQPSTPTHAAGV

[13] = molecular target: Dual specificity mitogen-activated protein kinase kinase 1 (Homo sapiens) (UniProt Q02750); settings: at 1 µM
[14] = molecular target: Misshapen-like kinase 1 (Homo sapiens) (UniProt Q8N4C8); settings: at 0.1 µM
Sequence of Misshapen-like kinase 1 (Homo sapiens) (Q8N4C8 whole entry, looked up): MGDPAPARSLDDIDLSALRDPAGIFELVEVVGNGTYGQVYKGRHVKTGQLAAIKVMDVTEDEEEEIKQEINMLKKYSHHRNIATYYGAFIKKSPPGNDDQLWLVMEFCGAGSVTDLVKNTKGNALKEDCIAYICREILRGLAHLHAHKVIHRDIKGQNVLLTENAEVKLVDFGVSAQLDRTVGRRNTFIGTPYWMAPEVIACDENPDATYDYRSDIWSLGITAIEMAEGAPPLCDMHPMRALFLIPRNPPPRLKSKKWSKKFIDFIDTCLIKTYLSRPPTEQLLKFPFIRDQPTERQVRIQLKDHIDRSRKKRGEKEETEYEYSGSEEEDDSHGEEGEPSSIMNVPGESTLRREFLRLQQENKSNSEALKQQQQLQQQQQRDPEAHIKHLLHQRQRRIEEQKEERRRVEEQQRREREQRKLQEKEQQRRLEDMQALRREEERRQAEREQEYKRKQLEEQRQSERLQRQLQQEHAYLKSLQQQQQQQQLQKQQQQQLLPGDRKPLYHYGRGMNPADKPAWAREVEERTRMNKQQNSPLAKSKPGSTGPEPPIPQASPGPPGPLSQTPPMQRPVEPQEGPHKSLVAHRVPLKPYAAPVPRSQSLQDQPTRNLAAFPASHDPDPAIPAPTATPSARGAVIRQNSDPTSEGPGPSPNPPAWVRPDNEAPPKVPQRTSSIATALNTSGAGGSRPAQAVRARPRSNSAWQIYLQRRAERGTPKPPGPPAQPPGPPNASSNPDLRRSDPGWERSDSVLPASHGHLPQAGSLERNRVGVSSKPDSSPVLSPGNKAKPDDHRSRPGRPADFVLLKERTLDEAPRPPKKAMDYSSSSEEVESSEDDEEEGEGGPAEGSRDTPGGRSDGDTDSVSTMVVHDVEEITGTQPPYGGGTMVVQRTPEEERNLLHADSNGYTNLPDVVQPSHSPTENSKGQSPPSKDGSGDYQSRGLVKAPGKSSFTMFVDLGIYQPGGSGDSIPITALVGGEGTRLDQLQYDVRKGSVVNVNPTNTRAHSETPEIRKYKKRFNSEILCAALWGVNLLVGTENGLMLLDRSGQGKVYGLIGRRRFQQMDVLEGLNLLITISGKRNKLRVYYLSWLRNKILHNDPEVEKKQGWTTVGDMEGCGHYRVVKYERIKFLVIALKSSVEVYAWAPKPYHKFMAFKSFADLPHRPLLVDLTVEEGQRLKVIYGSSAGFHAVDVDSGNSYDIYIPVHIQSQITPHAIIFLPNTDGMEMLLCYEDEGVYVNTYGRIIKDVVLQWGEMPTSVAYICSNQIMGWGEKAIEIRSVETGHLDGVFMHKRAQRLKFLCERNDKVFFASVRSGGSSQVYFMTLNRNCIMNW

[15] = molecular target: Misshapen-like kinase 1 (Homo sapiens) (UniProt Q8N4C8); settings: at 1 µM
[16] = molecular target: T4, Serine/threonine-protein kinase 4 (Homo sapiens) (UniProt Q13043); settings: at 0.1 µM
T4 sequence (whole entry): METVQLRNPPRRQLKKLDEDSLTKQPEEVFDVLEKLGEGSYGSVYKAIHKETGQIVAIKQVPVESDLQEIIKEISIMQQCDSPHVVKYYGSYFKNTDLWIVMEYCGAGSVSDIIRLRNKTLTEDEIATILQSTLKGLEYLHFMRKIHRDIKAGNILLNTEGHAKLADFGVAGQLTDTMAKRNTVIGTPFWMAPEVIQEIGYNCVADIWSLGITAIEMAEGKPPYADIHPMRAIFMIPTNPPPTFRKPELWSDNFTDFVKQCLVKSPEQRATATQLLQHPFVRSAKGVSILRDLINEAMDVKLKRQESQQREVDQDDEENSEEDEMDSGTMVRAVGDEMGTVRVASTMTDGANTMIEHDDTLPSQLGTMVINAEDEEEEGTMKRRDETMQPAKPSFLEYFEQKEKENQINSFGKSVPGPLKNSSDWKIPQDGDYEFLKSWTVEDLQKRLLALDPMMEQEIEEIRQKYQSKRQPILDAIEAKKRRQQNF

[17] = molecular target: T4, Serine/threonine-protein kinase 4 (Homo sapiens); settings: at 1 µM
[18] = molecular target: T5, Serine/threonine-protein kinase 3 (Homo sapiens) (UniProt Q13188); settings: at 0.1 µM
T5 sequence (whole entry): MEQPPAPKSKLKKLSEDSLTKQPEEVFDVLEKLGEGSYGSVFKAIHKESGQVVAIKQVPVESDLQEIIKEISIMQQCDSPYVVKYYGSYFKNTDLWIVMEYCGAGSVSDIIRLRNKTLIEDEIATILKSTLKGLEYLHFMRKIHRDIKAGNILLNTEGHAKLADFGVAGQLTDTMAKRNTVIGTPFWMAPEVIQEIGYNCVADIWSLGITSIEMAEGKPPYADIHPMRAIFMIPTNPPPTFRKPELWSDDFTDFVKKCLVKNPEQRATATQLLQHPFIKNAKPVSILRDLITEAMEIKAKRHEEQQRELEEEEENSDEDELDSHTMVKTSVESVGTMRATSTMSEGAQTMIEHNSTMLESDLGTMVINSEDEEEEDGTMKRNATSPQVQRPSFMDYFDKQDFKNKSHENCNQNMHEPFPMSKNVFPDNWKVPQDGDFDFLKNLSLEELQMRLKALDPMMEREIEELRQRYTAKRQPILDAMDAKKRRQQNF

[19] = molecular target: T5, Serine/threonine-protein kinase 3 (Homo sapiens); settings: at 1 µM
[20] = molecular target: Serine/threonine-protein kinase 26 (Homo sapiens) (UniProt Q9P289); settings: at 0.1 µM
Sequence of Serine/threonine-protein kinase 26 (Homo sapiens) (Q9P289 2-416 limits assumed): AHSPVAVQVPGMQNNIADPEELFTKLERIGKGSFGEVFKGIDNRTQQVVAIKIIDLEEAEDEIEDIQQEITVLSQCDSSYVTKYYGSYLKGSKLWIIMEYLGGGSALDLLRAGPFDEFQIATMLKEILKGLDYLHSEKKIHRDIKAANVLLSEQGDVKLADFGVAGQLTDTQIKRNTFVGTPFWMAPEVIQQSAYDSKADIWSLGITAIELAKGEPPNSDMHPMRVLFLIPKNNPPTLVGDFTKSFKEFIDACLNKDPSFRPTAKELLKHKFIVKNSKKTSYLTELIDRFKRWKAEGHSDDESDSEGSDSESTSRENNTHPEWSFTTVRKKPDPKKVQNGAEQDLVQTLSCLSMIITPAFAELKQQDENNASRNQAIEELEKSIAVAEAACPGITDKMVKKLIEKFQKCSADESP

Compound | inhibition [1] | inhibition [2] | inhibition [3] | inhibition [4] | inhibition [5] | inhibition [6] | inhibition [7] | inhibition [8] | inhibition [9] | inhibition [10] | inhibition [11] | inhibition [12] | inhibition [13] | inhibition [14] | inhibition [15] | inhibition [16] | inhibition [17] | inhibition [18] | inhibition [19] | inhibition [20]
CCN1CCC(C(=O)Nc2n[nH]c3nnc(-c4cccc(F)c4F)cc23)CC1 | 0.34% | -0.39% | 3.97% | 0.94% | 5.27% | -0.44% | -0.07% | 2.45% | 3.52% | 3.47% | 6.9% | 2.15% | 2% | 2.44% | 5.72% | 0.2% | 4.08% | -0.56% | 2.63% | 0.52%
COc1ccc(-c2nn3ncccc3c2-c2ccnc(Nc3ccc(F)c(F)c3)n2)cc1 | 28.5% | 4.36% | 14.3% | 1.75% | 6.44% | 7.15% | 23.5% | 2.1% | 1.49% | 8.56% | 16.4% | 6.07% | 3.87% | 9.98% | 13.8% | 6.88% | 11.6% | 5.53% | 10.2% | -0.41%
CN(c1ccc(NC(=O)NCCN2CCOCC2)cc1)c1ccnc(Nc2ccc(CS(C)(=O)=O)cc2)n1 | 93.9% | 29.7% | 76.9% | 43.8% | 104% | 11.9% | 34.2% | 0.62% | 3.53% | 4.19% | 14.7% | 5.04% | 7.12% | 3.82% | 7.42% | 7.84% | 18.8% | 6.91% | 13.6% | -1.2%
CC1(C)CC(n2cnc(-c3ccc(F)cc3)c2-c2ccnc(N)n2)CC(C)(C)N1 | 4.57% | 3.04% | -0.43% | -0.39% | -1.87% | 1.32% | 6.74% | 1.36% | 2.09% | 2.07% | 2.96% | 1.4% | 1.04% | 1.2% | 4.78% | -3.13% | -0.15% | -0.38% | -1.38% | -0.28%
CS(=O)(=O)Nc1ccc(-c2ccc3c(NC(=O)C4CC4)n[nH]c3c2)cc1 | 20.2% | 4.33% | 8.21% | 1.71% | 23.3% | 5.26% | 6.56% | 1.04% | 5.76% | 6.29% | 34.1% | 3.68% | 2.95% | 6.49% | 20.9% | 4.89% | 11.3% | 5.64% | 9.06% | -0.25%
Cc1ccc(-c2cc3c(NC(=O)C4CC4)ncnc3o2)cc1 | 15.8% | 5.78% | 17.5% | 2.4% | 19.2% | 2.34% | 15.1% | 0.9% | 2.12% | 6.07% | 8.27% | 3.02% | 3.21% | 6.35% | 8.16% | 6.14% | 7.49% | 5.64% | 4.87% | -2.57%
COc1c(C(N)=O)cc(-c2ccc(Cl)cc2)cc1-c1ccc(S(N)(=O)=O)cc1 | 3.86% | 2.21% | 3.28% | -0.05% | 0.52% | 5.14% | 6.24% | 0.59% | 2.11% | 6.38% | 5.7% | 3.99% | 3.65% | 6.03% | 7.24% | 2.89% | 4.76% | 5.08% | 4.15% | -1.15%
N#Cc1cccc(Nc2ncc(-c3ccccc3)o2)c1 | 11.6% | 4.81% | 1.97% | 1.44% | 5.62% | 2.27% | 3.84% | 0.79% | 2.94% | 4.93% | 23.8% | 2.21% | 2.12% | 5.1% | 19.2% | 3% | 5.15% | 4.16% | 5.23% | -0.1%
